Growth data for 7 compounds are collected here from PubChem BioAssay (NCI).

Holding throughout (assay): NCI-60 one-dose screen, 48 h (100 = growth as untreated, 0 = no growth, -100 = all killed)
Conditions in all cases: 10 µM unless noted

Assay [1] relates to NCI-H23 lung.
The test system of assay [2] is NCI-H226 lung.
For assay [3], the system named is NCI-H322M lung.
In assay [4] the test system is HOP-62 NSCLC.
The test system of assay [5] is NCI-H460 lung.
For assay [6], the system named is HOP-92 NSCLC.
The test system of assay [7] is NCI-H522 lung.
The subject of assay [8] is A549/ATCC NSCLC.
The subject of assay [9] is 786-0 renal.
The subject of assay [10] is COLO 205 colon.
Assay [11] has as its system DU-145 prostate.
Assay [12] relates to K-562 leukemia.
Assay [13] has as its system MALME-3M melanoma.
For assay [14], the system named is MDA-MB-231 breast.
Assay [15] deals with RXF 393 renal.
The subject of assay [16] is SF-268 CNS.
The test system of assay [17] is SF-295 CNS.
For assay [18], the system named is SF-539 CNS.
In assay [19] the test system is UACC-257 melanoma.
Assay [20] relates to M14 melanoma.

This is part of a sample that, as a whole, favours compounds with a hit. Of some 83,000 tested, about 20% had one in any assay.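 Method: cells in 96-well plates; compound added at one concentration; 48 h incubation; percent growth measured; values under 10 scored active.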 Unmarked numbers belong to inactive results. Calls of active or inactive are those of the source.

Take `COc1ccc2nc3ccccc3c(NCc3ccccc3)c2c1`: the growth is 21.5% in assay [1]; 34.4% in [2]; 29.5% in assay [3]; 33.6% in assay [4]; 6.31% (active) in assay [5]; -13.4% (active) in [6]. Also, the growth in assay [7] is 34.6%; in assay [8], 18.2%; in assay [9], 22.3%; in [10], -19.1% (active); in assay [11], 22.5%; in assay [12], 5.75% (active). The growth in assay [13] was 22.5%; in assay [14], 27.8%; in [15], 5.86% (active); in assay [16], 44.2%; in assay [17] it was 19.7%; in assay [18], 11.8%. Further, the growth in assay [19] is 27.1%; in assay [20], 26%.
With `Cn1cccc1/C=C1\C(=O)Nc2ccccc21`, the growth in [1] was 66.9%; in assay [2], 104%; in [3], 87.9%; in assay [4], 86.8%; in [5], 89.1%; in assay [6], 97.2%. In addition, the growth was 101% in [7]; 101% in [8]; 96.6% in assay [9]; 121% in [10]; 110% in assay [11]; 98.9% in assay [12]. Moreover, the growth is 94.8% in assay [13]; 67.4% in assay [14]; 103% in [15]; 92.3% in assay [16]; 100% in [17]; 99.5% in [18]. Further, the growth in assay [19] is 98%; in [20] it was 96.6%.
Take `C=C1C(=O)O[C@H]2[C@H]1CC/C(COC(=O)/C=C\C(=O)NCc1ccc(Cn3c(=O)sn(-c4ccccc4)c3=O)cc1)=C\CC[C@@]1(C)O[C@@H]21`: the growth in [1] is 92.1%; in assay [2] it was 105%; in [3], 107%; in assay [4] it was 105%; in assay [5] it was 96.7%; in [6] it was 84.4%. Moreover, the growth in [7] was -5.66% (active); in assay [8] it was 98%; in [9], 70.5%; in assay [10], 9.17% (active); in [11], 55.7%; in [12] it was 16.2%. For the same compound, the growth in assay [13] was 55.9%; in assay [14], 85.6%; in assay [15], 84.3%; in [16] it was 99.1%; in [17] it was 103%; in assay [18] it was 92%. Further, the growth in assay [19] was 73.8%; in assay [20], 47.8%.
In the case of `CCNC(=O)Oc1ccc(/C(=C(/C)Cc2ccc(OC)cc2)c2ccc(OCCN3CCCCCC3)cc2)cc1`, the growth in assay [1] was 75.9%; in [2] it was 96.2%; in [3], 95.5%; in assay [4] it was 84.4%; in [5], 30.6%; in assay [6] it was 40.8%. The growth was 54.2% in [7]; 54.9% in assay [8]; 72% in assay [9]; 28.7% in assay [10]; 92.2% in assay [11]; 5.8% (active) in assay [12]. The growth in assay [13] was 109%; in assay [14], 64.1%; in assay [15], 68.3%; in assay [16] it was 74.5%; in assay [17], 88.4%; in assay [18] it was 96.4%. Also, the growth in assay [19] is 76.7%; in assay [20], 68.3%.
With `Cc1cc(C)cc(Nc2ccc([N+](=O)[O-])c(NCCN3CCOCC3)n2)c1`, the growth in assay [1] was 30.3%; in [2], 22.6%; in assay [3], 44.1%; in [4], 35.3%; in [5] it was 8.31% (active); in assay [6] it was 67.7%. The growth is 13.3% in assay [7]; 23.7% in assay [8]; 8.13% (active) in assay [9]; -45.9% (active) in assay [10]; -1.87% (active) in [11]; 7.21% (active) in assay [12]. Moreover, the growth in assay [13] was 60.5%; in [14], 31.2%; in [15], 58.4%; in assay [16] it was 25.1%; in [17], 15.7%; in [18] it was -11.3% (active). Also, the growth was 76.1% in assay [19] and 1.99% (active) in assay [20].
On to `COc1ccc2cc(Cn3cc[n+](Cc4ccc5ccccc5c4)c3)ccc2c1`, for which the growth is 36% in assay [1]; 49.2% in assay [2]; 65.8% in assay [3]; 49.8% in assay [4]; 38.3% in assay [5]; -11.8% (active) in assay [6]. Further, the growth is -13.6% (active) in assay [7]; 57.1% in [8]; 51% in assay [9]; -66.3% (active) in assay [10]; 52.2% in assay [11]; 18.4% in assay [12]. For the same compound, the growth in [13] was 24.3%; in assay [14] it was 29.8%; in [15], 4.94% (active); in assay [16], 22.6%; in assay [17] it was 67%; in assay [18], 48.5%. The results for the growth in assay [19] and in assay [20] were -15.8% (active) and 17.5%, respectively.
`CN1CCN(Cc2ccc(NC(=O)c3cncc(C#Cc4cncc5ncccc45)c3)cc2C(F)(F)F)CC1`: the growth was 15% in [1]; 12.7% in [2]; 18% in assay [3]; 10.4% in assay [4]; -47.3% (active) in [5]; -34.9% (active) in assay [6]. In addition, the growth in assay [7] is 19.7%; in [8], 17.7%; in assay [9], 38.3%; in [10] it was -23% (active); in assay [11] it was 34.4%; in assay [12], -8.35% (active). For the same compound, the growth was -14.4% (active) in assay [13]; 5.93% (active) in assay [14]; 8.21% (active) in assay [15]; 33.7% in assay [16]; 32.9% in assay [17]; -31.8% (active) in assay [18]. The growth in assay [19] was 6.41% (active); in assay [20], -51.1% (active).
